Measured values as given in PubChem BioAssay.
Potency and affinity values are given separately. Records with an inconclusive call do not appear. Entries that show only a call come without a potency. Calls of active or inactive are those of the source.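 Rule for the calls: active = signal-lowering compounds whose fitted half-maximal concentration is at or below twice the top tested dose in every run; inconclusive = runs disagree, flat 30 to 70% inhibition, or poor curve fit; inactive = the rest.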

Experiment: inhibitors of CMV-promoter luciferase reporter, dose response, counter-screen for Pax8 inhibitor project, cell-based, HEK293, luminescence, dry powder (AID 743020);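 note: HEK293 cells stably expressing the CMV luciferase reporter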
Settings: SteadyGlo luminescence, 24 h; series mostly up to 35 µM

Row | SMILES | outcome
1 | C[C@H](CO)N1C[C@H](C)[C@@H](CN(C)Cc2ccc(Cl)c(Cl)c2)Oc2ccc(NC(=O)Nc3ccc(C(F)(F)F)cc3)cc2CC1=O | inactive
2 | O=C(C[C@@H]1CC[C@@H]2[C@H](COC[C@H](O)CN2Cc2ccc3c(c2)OCO3)O1)Nc1ccc(-c2ccccc2)cc1 | inactive
3 | COc1cccc(-c2ccc([C@H]3[C@@H](CO)N(C(=O)c4ccccn4)[C@H]3C#N)cc2)c1 | inactive
4 | C[C@@H]1CCCCO[C@@H](CN(C)Cc2ccc(C(F)(F)F)cc2)[C@H](C)CN([C@H](C)CO)C(=O)c2cc(NC(=O)c3ccccc3)ccc2O1 | inactive
5 | COc1ccc(NC(=O)N2CCCCN3[C@H](CO)[C@H](c4ccc(C#Cc5ccccc5)cc4)[C@H]3C2)cc1 | inactive
6 | C[C@H]1CCCCO[C@H](CN(C)C(=O)Nc2ccc(C(F)(F)F)cc2)[C@@H](C)CN([C@@H](C)CO)C(=O)c2cc(NS(=O)(=O)c3ccccc3)ccc2O1 | inactive
7 | C[C@@H]1CN([C@@H](C)CO)C(=O)c2cc(NC(=O)Cc3ccccc3)ccc2O[C@@H](C)CCCCO[C@@H]1CN(C)Cc1ccc(C(F)(F)F)cc1 | inactive
8 | C[C@@H]1CN([C@@H](C)CO)C(=O)Cc2cc(NC(=O)C3CCCCC3)ccc2O[C@H]1CN(C)Cc1ccc(Cl)c(Cl)c1 | inactive
9 | C[C@@H]1CN([C@H](C)CO)C(=O)c2cc(NS(=O)(=O)c3ccccc3)ccc2O[C@@H](C)CCCCO[C@@H]1CN(C)Cc1ccc(Cl)c(Cl)c1 | inactive
10 | C[C@@H]1CN([C@H](C)CO)C(=O)c2cc(NC(=O)Nc3ccc(C(F)(F)F)cc3)ccc2O[C@@H](C)CCCCO[C@H]1CN(C)C(=O)Nc1ccc(C(F)(F)F)cc1 | inactive
